Results on 24 compounds are retold here after PubChem BioAssay (EPA / NIEHS).

Molecules are shown by their SMILES. Records with an inconclusive call do not appear. The source made the active and inactive calls. Rule for the calls: active = hit-call score of the fitted dose curve at least 0.9, where 1 is the maximum; inconclusive = response in the unintended direction; inactive = score below 0.9.

Cellular tumor antigen p53 (Homo sapiens), sequence (P04637 whole entry, looked up): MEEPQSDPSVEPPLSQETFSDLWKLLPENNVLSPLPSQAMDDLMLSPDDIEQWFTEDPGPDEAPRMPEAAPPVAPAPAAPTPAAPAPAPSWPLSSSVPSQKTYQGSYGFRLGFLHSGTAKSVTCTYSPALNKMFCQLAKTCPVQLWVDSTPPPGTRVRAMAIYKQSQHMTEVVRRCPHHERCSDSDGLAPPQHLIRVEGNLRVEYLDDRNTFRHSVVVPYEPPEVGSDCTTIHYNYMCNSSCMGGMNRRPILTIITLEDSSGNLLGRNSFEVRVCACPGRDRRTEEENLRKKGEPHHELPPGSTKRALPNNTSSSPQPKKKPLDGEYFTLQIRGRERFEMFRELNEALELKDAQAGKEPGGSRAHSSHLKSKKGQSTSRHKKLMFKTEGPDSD

This assay addresses Cellular tumor antigen p53 (Homo sapiens) (UniProt P04637). Put plainly: TOX21_p53_BLA_p4_ratio: Tox21 HCT-116 p53 Agonism Beta-lactamase Assay, Ratio, Phase 4 (AID 2283601). In a few lines: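 HCT116 cells carrying an inducible beta-lactamase reporter were plated at 4000 cells/well, rested 5 h, then exposed to compounds in DMSO (217-fold dilution) for 16 h at 37C. CCF4-AM substrate was loaded 2 h at room temperature; 460/530 nm emission ratio scored gain-of-signal versus DMSO.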
As for `CC(C)(C)NSc1nc2ccccc2s1`, the result was inactive.

`CN[C@@H]1CCc2[nH]c3ccc(C(N)=O)cc3c2C1`: the outcome was inactive.

`C[C@@H](c1ncncc1F)[C@](O)(Cn1cncn1)c1ccc(F)cc1F`: the outcome was inactive.

Turning to `O=C(Oc1ccccc1C(=O)O)c1ccccc1O`, the outcome was inactive.

In the case of `CCC(C=O)CC`, the result was inactive.

Take `CC1(C)S[C@@H]2[C@H](NC(=O)[C@@H](NC(=O)N3CCNC3=O)c3ccccc3)C(=O)N2[C@H]1C(=O)O`: the result was inactive.

With `O=C(c1ccc(Cl)cc1)c1ccc(Cl)cc1`, the outcome was inactive.

Take `CCN(CC)CC(=O)Nc1c(C)cccc1C`: the result was inactive.

Consider `NC(CO)C(=O)NNCc1ccc(O)c(O)c1O` (centres undefined), for which the result was inactive.

As for `CN1CCN(c2cc3c(cc2F)c(=O)c(C(=O)O)cn3-c2ccc(F)cc2)CC1`, the result was inactive.

With `CC(C)c1ccccc1C(C)C`, the result was inactive.

In the case of `CC/C(=C(/CC)c1ccc(OP(=O)(O)O)cc1)c1ccc(OP(=O)(O)O)cc1`, the result was inactive.

In the case of `Cc1cccc(C)c1NC(=O)NC1=CCCN1C`, the result was inactive.

As for `COc1cc(C(=O)N2CCCCCCC2)cc(OC)c1OC`, the result was inactive.

As for `Nc1cccc2c(=O)[nH][nH]c(=O)c12`, the result was inactive.

Consider `CC(N)CN` (centres undefined), for which the outcome was inactive.

For `CCN1CCCC1CNC(=O)c1cc(S(N)(=O)=O)ccc1OC` (centres undefined), the result was inactive.

Take `CS(=O)(=O)CCNCc1ccc(-c2ccc3ncnc(Nc4ccc(OCc5cccc(F)c5)c(Cl)c4)c3c2)o1`: the outcome was inactive.

In the case of `CC(C)C(=O)OCC(C)(C)C(O)C(C)C` (centres undefined), the result was inactive.

In the case of `CCCCCCOC(=O)c1cccnc1`, the outcome was inactive.

As for `CC(=O)OCC1=C(C(=O)O)N2C(=O)[C@@H](NC(=O)Cc3ccccc3)[C@H]2SC1`, the outcome was inactive.

On to `O=C1c2ccccc2C(=O)N1CO`, for which the result was inactive.

`CCN1C(=O)c2ccccc2C1Nc1ccc(OCCN2CCCCC2)cc1` (centres undefined): the result was inactive.

For `CCN(CCO)CCCC(C)Nc1ccnc2cc(Cl)ccc12` (centres undefined), the result was inactive.
